Measurements taken from PubChem BioAssay AID1159580 (chemical genetic matrix, 2015).
Several values for one entry are separate records, joined by “and”; a condition that tells them apart may be missing. Identical values can stand only once. Out of some 5,500 compounds screened, about 2,000 (36%) were called active. About 18% were inconclusive and are not listed. Cut-off read from the data, not from the text of the source: active = normalized growth mostly below about 0.91 (no sharp cut-off); inconclusive = no clear call, values can overlap the other calls; inactive = mostly above about 0.92. The list shows a part of the results.

Test: chemical genetic growth profiling, strain panel (AID 1159580);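 note: tested at 20 µM; growth read once vehicle control cultures reached saturation at 30 °C; 1 = growth at the plate median or of vehicle wells; lower values mean less growth of the strain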
Conditions: S. cerevisiae deletion strains, growth OD
[1] = locus YHR030C, strain SLT2, active compounds read low
[2] = locus YHR079C, strain IRE1, active compounds read low
[3] = locus YJL095W, strain BCK1, active compounds read low
[4] = locus YJR066W, strain TOR1, active compounds read low
[5] = locus YLR113W, strain HOG1, active compounds read low
[6] = locus YNL183C, strain NPR1, active compounds read low
[7] = locus YOR231W, strain MKK1, active compounds read low
[8] = locus YPL256C, strain CLN2, active compounds read low

Measured: normalized growth

NCCCCN
inactive: locus YAL013W, strain DEP1, active compounds read low 1.02 | locus YAL040C, strain CLN3, active compounds read low 1.07 | locus YBR021W, strain FUR4, active compounds read low 1.02 | locus YBR229C, strain ROT2, active compounds read low 1 | locus YCL029C, strain bik1, active compounds read low 0.99 | locus YCL061C, strain MRC1 (second series), active compounds read low 0.999 | locus YDL035C, strain GPR1, active compounds read low 1.04 | locus YDL074C, strain BRE1, active compounds read low 1.01 | locus YDL101C, strain DUN1, active compounds read low 1.01 | locus YDL185W, strain tfp1, active compounds read low 1.02 | locus YDL192W, strain arf1, active compounds read low 1.01 | locus YDR101C, strain arx1, active compounds read low 0.971 | locus YDR150W, strain NUM1, active compounds read low 1.01 | locus YDR162C, strain NBP2, active compounds read low 1.04 | locus YDR318W, strain mcm21, active compounds read low 1.01 | locus YDR363W, strain ESC2, active compounds read low 1.03 | locus YDR388W, active compounds read low 1.01 | locus YDR502C, strain sam2, active compounds read low 0.994 | locus YEL061C, strain CIN8, active compounds read low 1.01 | locus YER002W, strain NOP16, active compounds read low 1 | locus YER110C, active compounds read low 1.01 | locus YER155C, strain BEM2, active compounds read low 1.01 | locus YER167W, strain BCK2, active compounds read low 1.02 | locus YGL078C, strain dbp3, active compounds read low 0.995 | locus YGL086W, strain mad1, active compounds read low 0.985 | locus YGL248W, strain PDE1, active compounds read low 1 | locus YGR078C, strain PAC10, active compounds read low 0.999 | locus YGR135W, strain pre9, active compounds read low 1.06 | locus YGR229C, strain SMI1, active compounds read low 1.02 and 1.01 | locus YGR252W, strain gcn5, active compounds read low 1.04 | [1] 1 and 0.949 | locus YHR079C, strain IRE1 (second series), active compounds read low 1 | [2] 0.969 | locus YHR094C, strain hxt1, active compounds read low 1.01 | locus YHR129C, strain ARP1, active compounds read low 1.01 | locus YHR200W, strain rpn10, active compounds read low 1 | locus YIL066C, strain RNR3, active compounds read low 1.01 | locus YIL073C, strain SPO22, active compounds read low 1.11 | locus YIL125W, strain kgd1, active compounds read low 0.997 | locus YIR030C, strain dcg1, active compounds read low 0.999 | [3] 1.01 and 0.994 | locus YJL134W, strain LCB3, active compounds read low 1.01 | locus YJL168C, strain set2, active compounds read low 1.01 | locus YJL187C, strain SWE1 (second series), active compounds read low 1.01 | locus YJR043C, strain POL32, active compounds read low 1 | [4] 0.93 | locus YJR075W, strain HOC1, active compounds read low 1.01 | locus YKL009W, strain mrt4, active compounds read low 0.99 | locus YKL068W, active compounds read low 0.999 | locus YKL085W, strain MDH1 (second series), active compounds read low 1 | locus YKL085W, strain MDH1, active compounds read low 1 | locus YKL190W, strain CNB1, active compounds read low 0.999 | locus YKR001C, strain vps1, active compounds read low 1 | locus YLR039C, strain RIC1, active compounds read low 1.05 | locus YLR058C, strain SHM2, active compounds read low 1.01 | locus YLR102C, strain apc9, active compounds read low 1 | [5] 1.01 | locus YLR262C, strain YPT6, active compounds read low 1.06 | locus YLR268W, strain sec22, active compounds read low 0.996 | locus YLR330W, strain CHS5, active compounds read low 1.01 | locus YLR342W, strain FKS1 (second series), active compounds read low 1.07 | locus YLR371W, strain rom2, active compounds read low 1 | locus YLR418C, strain cdc73, active compounds read low 1.03 | locus YML016C, strain PPZ1, active compounds read low 1 | locus YML032C, strain rad52, active compounds read low 0.992 | locus YML124C, strain tub3, active compounds read low 1 | locus YMR078C, strain ctf18, active compounds read low 1 | locus YMR223W, strain ubp8, active compounds read low 1.05 | locus YMR307W, strain GAS1, active compounds read low 1.07 and 1.01 | locus YNL067W, strain RPL9B, active compounds read low 1 | locus YNL128W, strain TEP1, active compounds read low 1.01 | locus YNL153C, strain GIM3, active compounds read low 1 | locus YNL175C, strain NOP13, active compounds read low 1 | [6] 0.961 | locus YNL197C, strain WHI3, active compounds read low 1 | locus YNL224C, strain SQS1, active compounds read low 1 | locus YNL233W, strain BNI4, active compounds read low 1.01 | locus YNL250W, strain rad50, active compounds read low 1.03 | locus YNL271C, strain bni1, active compounds read low 1.01 | locus YNL298W, strain CLA4, active compounds read low 1.01 | locus YNL307C, strain MCK1, active compounds read low 1.02 | locus YNR052C, strain pop2, active compounds read low 1 | locus YOL012C, strain htz1 0.897 | locus YOL147C, strain pex11, active compounds read low 1.01 | locus YOR061W, strain CKA2, active compounds read low 1 | locus YOR069W, strain VPS5, active compounds read low 1.01 | locus YOR083W, strain WHI5 (second series), active compounds read low 1.01 | locus YOR136W, strain idh2, active compounds read low 0.992 | locus YOR144C, strain elg1, active compounds read low 1 | locus YOR184W, strain ser1, active compounds read low 1 | [7] 0.957 | locus YOR316C, strain cot1, active compounds read low 1 | locus YPL055C, strain LGE1, active compounds read low 0.99 | locus YPL241C, strain CIN2, active compounds read low 1.01 | [8] 0.958 | locus YPR119W, strain clb2, active compounds read low 0.994 | locus YPR141C, strain kar3, active compounds read low 1 | locus YPR163C, strain tif3, active compounds read low 1.01 | locus YPR167C, strain met16, active compounds read low 1 | strain wtn01, active compounds read low 0.995

CCC(=O)NCC[C@@H]1CCc2ccc3c(c21)CCO3
active: locus YOR270C, strain vph1, active compounds read low 0.771
inactive: locus YAL021C, strain ccr4, active compounds read low 1.03 | locus YAL026C, strain drs2, active compounds read low 1.01 | locus YAL030W, strain snc1, active compounds read low 1.01 | locus YBL061C, strain skt5, active compounds read low 1.02 | locus YBR009C, strain hhf1, active compounds read low 0.987 | locus YBR023C, strain chs3, active compounds read low 1.02 | locus YBR171W, strain sec66, active compounds read low 1 | locus YBR231C, strain swc5, active compounds read low 0.993 | locus YBR279W, strain paf1, active compounds read low 1.02 | locus YCL011C, strain gbp2, active compounds read low 1 | locus YCL016C, strain dcc1, active compounds read low 1.04 | locus YCL061C, strain MRC1, active compounds read low 0.988 | locus YCL069W, strain vba3, active compounds read low 1 | locus YCR088W, strain abp1, active compounds read low 1.01 | locus YDL005C, strain med2, active compounds read low 0.995 | locus YDL040C, strain nat1, active compounds read low 1 | locus YDR001C, strain nth1, active compounds read low 1 | locus YDR069C, strain doa4, active compounds read low 0.982 | locus YDR137W, strain rgp1, active compounds read low 1.04 | locus YDR159W, strain sac3, active compounds read low 0.924 | locus YDR195W, strain ref2 1.01 | locus YDR297W, strain sur2, active compounds read low 0.989 | locus YDR334W, strain swr1, active compounds read low 1 | locus YDR335W, strain msn5, active compounds read low 0.998 | locus YDR392W, strain spt3, active compounds read low 0.988 | locus YEL003W, strain gim4, active compounds read low 0.972 | locus YEL037C, strain rad23, active compounds read low 1.01 | locus YEL061C, strain CIN8 (second series), active compounds read low 0.991 | locus YER015W, strain faa2, active compounds read low 1 | locus YER016W, strain bim1, active compounds read low 1.02 | locus YER111C, strain swi4, active compounds read low 1.03 | locus YER155C, strain BEM2 (second series), active compounds read low 1.06 | locus YFR010W, strain ubp6, active compounds read low 0.953 | locus YGL167C, strain pmr1, active compounds read low 1 | locus YGL173C, strain kem1, active compounds read low 0.978 | locus YGL227W, strain vid30, active compounds read low 1.01 | locus YGL240W, strain doc1, active compounds read low 1.01 | locus YGL253W, strain hxk2, active compounds read low 0.972 | locus YHR013C, strain ard1, active compounds read low 1.02 | locus YHR027C, strain rpn1, active compounds read low 0.998 | [1] 0.947 | [2] 0.953 | locus YHR142W, strain chs7, active compounds read low 0.989 | locus YJL092W, strain hpr5, active compounds read low 1.01 | locus YJL095W, strain BCK1 (second series), active compounds read low 1.01 | [3] 0.981 | locus YJL115W, strain asf1, active compounds read low 1.02 | locus YJL129C, strain trk1, active compounds read low 1 | locus YJL154C, strain vps35, active compounds read low 1.01 | locus YJL164C, strain tpk1, active compounds read low 0.968 | locus YJL166W, strain qcr8, active compounds read low 0.98 | locus YJL187C, strain SWE1, active compounds read low 1.01 | [4] 0.936 | locus YKL160W, strain elf1, active compounds read low 1.05 | locus YKR026C, strain gcn3, active compounds read low 1.01 | locus YKR091W, strain srl3, active compounds read low 1 | locus YLL001W, strain dnm1, active compounds read low 0.952 | locus YLL026W, active compounds read low 1 | locus YLL041C, strain sdh2, active compounds read low 0.997 | locus YLR027C, strain aat2, active compounds read low 0.999 | [5] 0.95 | locus YLR221C, strain rsa3, active compounds read low 0.953 | locus YLR258W, strain gsy2, active compounds read low 1.02 | locus YLR262C, strain YPT6 (second series), active compounds read low 1.01 | locus YLR320W, strain mms22, active compounds read low 0.975 | locus YLR342W, strain FKS1, active compounds read low 1 | locus YLR357W, strain rsc2, active compounds read low 1.02 | locus YLR370C, strain arc18, active compounds read low 1 | locus YLR384C, strain iki3, active compounds read low 1.01 | locus YML120C, strain ndi1, active compounds read low 0.963 | locus YMR058W, strain fet3, active compounds read low 1.01 | locus YMR125W, strain sto1, active compounds read low 1 | locus YMR129W, active compounds read low 0.985 | locus YMR205C, strain PFK2, active compounds read low 1 | locus YMR231W, strain pep5, active compounds read low 1 | locus YNL071W, strain lat1, active compounds read low 1.01 | [6] 0.904 | locus YNL209W, strain ssb2, active compounds read low 1.01 | locus YNL248C, strain rpa49, active compounds read low 1.01 | locus YNL322C, strain KRE1 (second series), active compounds read low 1.02 | locus YNR049C, strain mso1, active compounds read low 1 | locus YOR001W, strain rrp6, active compounds read low 0.929 | locus YOR070C, strain gyp1, active compounds read low 1.02 | locus YOR080W, strain dia2, active compounds read low 1.01 | locus YOR083W, strain WHI5, active compounds read low 0.966 | locus YOR106W, strain vam3, active compounds read low 1 | [7] 0.969 | locus YOR265W, strain rbl2, active compounds read low 1 | locus YOR290C, strain snf2, active compounds read low 1.01 | locus YPL051W, strain arl3, active compounds read low 1.06 | locus YPL078C, strain atp4, active compounds read low 1.03 | locus YPL106C, strain sse1, active compounds read low 1.04 | locus YPL240C, strain hsp82, active compounds read low 1.01 | [8] 0.942
